VDR inhibitor = Inhibitors of the vitamin D receptor (VDR): qHTS; VDR-SRC2-3 peptide fluorescence polarization, 2 h; Potency, µM, actives largely listed as inhibitors; Vitamin D3 receptor (Homo sapiens), P11473; 400,000 tested, 0.93% active; AID 504847, 2011
Target sequence (P11473 whole entry, looked up): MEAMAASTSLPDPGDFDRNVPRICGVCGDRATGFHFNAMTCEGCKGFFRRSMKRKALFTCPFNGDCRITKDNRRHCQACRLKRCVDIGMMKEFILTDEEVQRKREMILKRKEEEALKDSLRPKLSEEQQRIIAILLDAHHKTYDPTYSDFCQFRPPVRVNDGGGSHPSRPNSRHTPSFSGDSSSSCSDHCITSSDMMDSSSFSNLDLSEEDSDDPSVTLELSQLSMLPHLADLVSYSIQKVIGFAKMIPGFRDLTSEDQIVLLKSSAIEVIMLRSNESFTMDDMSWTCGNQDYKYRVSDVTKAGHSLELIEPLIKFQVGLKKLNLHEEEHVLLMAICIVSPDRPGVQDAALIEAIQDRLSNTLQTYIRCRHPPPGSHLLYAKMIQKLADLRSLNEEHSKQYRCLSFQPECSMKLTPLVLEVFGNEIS
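VDR–SRC2-3 interaction, FP format. Cmpds 23 nl via pintool, brief spin, 2 h ambient incubation.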
TDP1 block = qHTS Assay for Inhibitors of Tyrosyl-DNA Phosphodiesterase (TDP1); Tyrosyl-DNA phosphodiesterase 1 (Homo sapiens), Q9NUW8; recombinant TDP1, AlphaScreen DNA substrate cleavage; Potency, µM (highest dose often 130 µM), hits mostly inhibitors; 350,000 tested, 0.28% active; AID 485290, 2010; note: nearly all actives have a fitted effect of over 40% in size
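Here, a 5' biotin and 3' phosphotyrosine-FITC DNA oligonucleotide reports Tdp1 activity: intact substrate bridges AlphaScreen beads, while cleavage leaves a 3' phosphate and drops signal. All incubations at room temperature.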
GCN5L2 inh = qHTS Assay for Inhibitors of GCN5L2. Histone acetyltransferase KAT2A (Homo sapiens), Q92830. GCN5L2 HAT assay, ThioGlo1 CoA-SH fluorescence. Potency, µM (series often up to 58.9 µM), most hits filed as inhibitors. 390,000 tested, 0.21% active
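Fluorescence readout, Ex340nm/Em540nm: ThioGlo1 (50uM final) reacts with free CoA thiol released as 20nM GCN5L2 acetylates H3(1-25) peptide (75uM) using acetyl-CoA (70uM). Compound and enzyme sat 15 min beforehand; 20 min room-temperature reaction.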
TDP1 cell CPT = qHTS for Inhibitors of human tyrosyl-DNA phosphodiesterase 1 (TDP1): qHTS in cells in presence of CPT; chicken DT40 Tdp1-/-;hTDP1 cells + 20 nM CPT, ATP luminescence, 48 h; Potency, µM (doses to about 46.2 µM), hits mostly inhibitors; 420,000 tested, 12% active; AID 686979, 2013; note: nearly all actives have a fitted effect of over 55% in size
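Cell growth measured by CellTiter-Glo luminescence after a minimum 48 h, 37 C compound exposure with 20 nM CPT in Tdp1-knockout DT40 cells stably expressing hTDP1, seeded 400/well; qHTS titration format.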
PLK1 PBD block = qHTS for Inhibitors of PLK1-PDB (polo-like kinase 1 - polo-box domain): Primary Screen; 360,000 tested, 2.8% active; Plk1 PBD binding of FITC phosphopeptide, fluorescence polarization; Potency, µM, most hits filed as inhibitors; Serine/threonine-protein kinase PLK1 (Homo sapiens), P53350; note: series mostly up to about 57 µM; nearly all actives have a fitted effect of over 65% in size
TDP1 cell noCPT = qHTS for Inhibitors of human tyrosyl-DNA phosphodiesterase 1 (TDP1): qHTS in cells in absence of CPT. 420,000 tested, 15% active. Potency, µM (highest dose often 46.2 µM), actives largely listed as inhibitors. DT40 Tdp1-/- hTDP1 cells, no CPT, ATP luminescence, 48 h. AID 686978, 2013; note: nearly all actives have a fitted effect of over 55% in size
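Chicken DT40 Tdp1-/- cells stably complemented with human TDP1 were seeded at 400 cells/well with DMSO in place of 20 nM camptothecin. After compound pinning, cells grew at least 48 hr at 37 °C; viability read by CellTiter-Glo luminescence.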
A number is an active result; i = inactive; ? = inconclusive; nt = no result given; [ ] = remark or other dose. An excerpt weighted towards active compounds, which were near 18% of everything screened. Calls come from the whole dose curve; as a rule, active = well fitted curve in the direction sought with a large enough effect; inconclusive = small, poorly fitted or top-dose-only effect, or another doubt; inactive = no such curve, though single readings can be large; an effect the other way counts as inactive or inconclusive.

SMILES	VDR inhibitor	TDP1 block	GCN5L2 inh	TDP1 cell CPT	PLK1 PBD block	TDP1 cell noCPT
COc1ccc(S(=O)(=O)N2CCOCC2)cc1NC(=O)COC(=O)c1[nH]c(C)c(C(C)=O)c1C	i	i	i	i	i	i
O=C(O)[C@@H]1CCCN(S(=O)(=O)c2cccc3cccnc23)C1	i	i	?	i	i	i
COc1cccc(C(O)c2nc(-c3cncnc3)cs2)c1 (centres undefined)	nt	nt	nt	i	i	i
Cc1ccccc1CSc1nc2c([nH]c3ccccc32)c(=O)n1-c1ccccc1	i	i	i	i	nt	i
C/C=C1\NC(=O)[C@H]2CSSCC/C=C/[C@H](CC(=O)N[C@H](C(C)C)C(=O)N2)OC(=O)C(C(C)C)NC1=O (some centres undefined)	nt	nt	nt	0.0015µM	nt	0.0013µM
Cc1ccc(N2C(=O)CSC23C(=O)Nc2ccccc23)cc1F (centres undefined)	i	i	i	nt	nt	nt
CN1c2ccccc2-c2nc3ccccc3n2C1c1ccccn1 (centres undefined)	i	i	i	16µM	i	16µM
COc1ccc(-c2nnn(Cc3ccccc3)n2)cc1OC	i	nt	i	i	i	i
COc1cccc(NS(=O)(=O)c2ccc3[nH]cc(C(=O)NC(C)c4ccccc4)c(=O)c3c2)c1 (centres undefined)	?	nt	i	?	nt	i
Cc1ccc(NC(=O)Cn2nc(C(=O)O)c3ccccc3c2=O)cc1S(=O)(=O)N1CCCCCC1	i	nt	nt	?	i	?
Cc1ccccc1C(=O)Nc1cccc(NC(=O)c2ccc(-c3ccc(Br)cc3)o2)c1	i	i	i	23.1µM	i	8.2µM
CCC1(c2ccc(F)cc2)NC(=O)N(CC(=O)Nc2cc(C)on2)C1=O (centres undefined)	i	i	i	i	i	i
CC(=O)Nc1c(C)ccc(CNC(=O)COc2cc(C)ccc2C)c1C	i	i	i	i	i	i
C=CCN1C(=O)/C(=C2/Sc3ccccc3N2C)SC1=Nc1ccccc1C	i	i	i	?	i	?
Cc1ccc(-c2noc(-c3ccccc3F)n2)cc1	i	i	i	i	i	i
CCc1ccc(/C(C)=N/Nc2cc(Cl)nc(C)n2)cc1	i	i	i	23µM	i	?
COc1ccc(-c2nsc(C(=O)N(c3ccc(F)cc3)C(C(=O)NC3CCCC3)c3ccc(OC)cc3)c2N)cc1 (centres undefined)	i	i	i	16µM	i	16µM
Cc1nc(CN2CCC(c3ccccc3)CC2)cc(=O)[nH]1	?	i	i	i	21.2µM	i
COc1cc(/C=C\c2ccc(OC)cc2OC)cc(OC)c1	i	nt	i	7.5µM	nt	?
CN1CCN(CCCNC(=O)c2cnn(-c3ccccc3)c2C2CCN(C(=O)OC(C)(C)C)CC2)CC1	i	i	i	i	nt	i
CCCc1ccc(NC(=O)C2CCN(c3cnccn3)CC2)cc1	i	i	i	16µM	i	23µM
CSCCC(C(=O)Nc1c(C)cccc1C)N1CCC(Cc2ccccc2)CC1 (centres undefined)	nt	nt	nt	16µM	i	18µM
Cn1ncc(Cl)c1C(=O)NC(=S)Nc1sc2c(c1C#N)CCCCC2	i	i	i	21µM	8.4µM	?
CCc1cc(C(=O)N2CCOc3ccc(CN4CCN(Cc5ccccn5)CC4)cc3C2)no1	nt	nt	nt	i[9.04 µM]	nt	i
O=C(c1nnsc1S(=O)(=O)c1ccc(Cl)cc1)N1CCOCC1	?	i	i	2.3µM	?	2.9µM
SMILES	VDR inhibitor	TDP1 block	GCN5L2 inh	TDP1 cell CPT	PLK1 PBD block	TDP1 cell noCPT
Cc1ccc(CNC(=O)C(=O)NCC(c2cccs2)S(=O)(=O)c2cccs2)cc1 (centres undefined)	i	i	i	?	nt	i
O=c1[nH]c(/C=C/c2ccc(Br)cc2)nc2ccccc12	i	nt	i	i	i	i
Nc1[nH]n(-c2ccccc2)c(=O)c1N=Nc1ccc2c(c1)OCO2	?	nt	i	i	i	?
CCCCC1=CC2=CC(=O)C(C)(OC(=O)CC)C(=O)C2=CN1c1ccccc1 (centres undefined)	i	i[21 µM]	i	?	i	16µM
O=C(c1ccc(Oc2ccc(C(F)(F)F)cn2)cc1)N1CCN(c2ccccc2)CC1	i	i	i	i	i	29µM
Cc1cc(C(=O)N2CC(C)CC(C)C2)n(-c2ccccc2)n1 (centres undefined)	i	i	i	10µM	i	8.2µM
CCCCCOc1ccc(Cn2c(=O)oc3ccccc32)cc1	i	i	i	i	nt	i
Cc1ccn2c(Nc3ccccc3)c(-c3ccccn3)nc2c1	i	i	i	4.61µM	i	2.59µM
Cc1ccc(NC(=S)NNC(=S)Nc2cccc(C(F)(F)F)c2)cc1	28µM	i	?	?	19µM	29µM
CN(C)CCNC(=O)c1cccc(-c2cnc3c(NC=O)cc(-c4cccc(F)c4)cn23)c1	nt	nt	nt	?	i	?
CCCCCc1cc(=O)oc2c(C(CCN3CCCC(C)C3)c3cc(OC)c(OC)c(OC)c3)c(OC)cc(OC)c12 (centres undefined)	i	nt	i	?	i	29µM
c1ccc(-c2ccc(N3CCCC4(CCNCC4)C3)cc2)cc1	?	nt	i	5.8µM	nt	2.6µM
COc1ccc(-n2ccnc(NCCc3ccc(S(N)(=O)=O)cc3)c2=O)cc1	i	i	i	i	nt	i
Cc1ccc(N2C(N)=C(C#N)C(c3cc(CN4CCOCC4)cs3)C3=C2CC(C)(C)CC3=O)cc1 (centres undefined)	i	i	i	i	i	i
O=C(NC1CCN(Cc2ccccc2)CC1)c1ccccc1	i	nt	i	i	i	i
Clc1ccc(CCNc2nc3ccccc3c3nc(-c4ccccc4)nn23)cc1	?	i	i	?	nt	12µM
Cc1cc(C)n(-c2ccc(C(=O)N3CCC(CO)(Cc4ccccc4)CC3)cc2)n1	i	i	i	16µM	i	?
CCCC(=O)Nc1ccc2nc(SCc3ccc(C)cc3)sc2c1	i	i	i	i	nt	?
O=C(Nc1cccc(NC(=O)c2c(F)cccc2F)n1)c1c(F)cccc1F	i	nt	i	i	i	?
Nc1scc2c(C(=O)O)nn(-c3ccccc3)c(=O)c12	?	i	i	nt	nt	nt
CCN(CC)C(=O)Cn1c(=O)n(-c2ccc(Cl)c(Cl)c2)c(=O)c2c(C)c(C(=O)N(CC)CC)sc21	i	i	i	i	nt	i
CCOC(=O)CSC1=C(C#N)C(=O)NC(c2ccc(OC)cc2)S1 (centres undefined)	?	i	?	15µM	12µM	15µM
O=C(CC(=O)c1ccccc1)Nc1ccc([N+](=O)[O-])cc1	i	nt	nt	23µM	i	?
CNc1nc(Nc2ccc(C(=O)OC)cc2)c2sccc2n1	nt	nt	nt	13µM	i	15µM

Bioassay records as filed in PubChem BioAssay.
